Experimental data from PubChem BioAssay AID1851 (National Center for Advancing Translational Sciences (NCATS), 2009).
Out of some 16,000 compounds screened, about 4,000 (25%) were called active. Not shown: some 26% with an inconclusive outcome. Only a sample is shown. A number with no mark means an inactive call. Calls follow the shape of the dose curve; as a rule, active = well fitted curve in the direction sought with a large enough effect; inconclusive = small, poorly fitted or top-dose-only effect, or effect the other way; inactive = no such curve, though single readings can be large or run the other way.

molecular target: Cytochrome P450 2C9 (Homo sapiens) (UniProt P11712); assay: Cytochrome panel assay with activity outcomes; conditions: recombinant CYP, pro-luciferin dealkylation, luminescence, p450-cyp2c9; series mostly up to 57.1 µM
Sequence (P11712 whole entry, looked up): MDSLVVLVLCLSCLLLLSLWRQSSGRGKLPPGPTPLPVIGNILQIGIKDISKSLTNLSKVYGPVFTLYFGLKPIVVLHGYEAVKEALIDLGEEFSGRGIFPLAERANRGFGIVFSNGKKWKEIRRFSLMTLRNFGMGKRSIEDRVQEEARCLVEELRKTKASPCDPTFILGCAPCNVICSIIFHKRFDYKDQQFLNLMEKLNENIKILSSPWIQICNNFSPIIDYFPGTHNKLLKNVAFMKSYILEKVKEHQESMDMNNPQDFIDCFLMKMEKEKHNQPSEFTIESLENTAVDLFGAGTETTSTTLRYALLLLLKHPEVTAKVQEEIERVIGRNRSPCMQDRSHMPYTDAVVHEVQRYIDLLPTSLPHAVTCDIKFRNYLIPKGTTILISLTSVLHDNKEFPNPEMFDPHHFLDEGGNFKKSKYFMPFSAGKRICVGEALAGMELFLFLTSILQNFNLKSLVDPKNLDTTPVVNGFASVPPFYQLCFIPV
% is scaled to controls: 0 for no effect and ±100 for the full control effect.

SMILES	activity, negative = inhibition	AC50
NCCNC(=O)c1ccc(Cl)cc1	–	inactive
COc1ccc(/C(C)=N/NC(=O)c2ccc(N(C)C)cc2)cc1	–	inactive
CN1CCN(c2ncc3nc(-c4cn(C)c5ccccc45)c(=O)n(CCc4ccccc4)c3n2)CC1	–	inactive
O=C(O)C[C@H](NC(=O)CP(=O)(O)O)C(=O)O.[NH-][C@@H]1CCCC[C@@H]1[NH-].[Pt]	-7.92% [at 11.4 µM]	–
C1CCC(C(C[C@@H]2CCCCN2)C2CCCCC2)CC1	–	inactive
Cn1nc(C(=O)NC2CCCCC2)c2ccccc2c1=O	–	7.94 µM (active)
COc1ccc(-n2c(=O)c(-c3ccc(F)cc3)nc3cncnc32)cc1	–	inactive
CCC/C=C(\CCC)C(NS(=O)(=O)c1ccc(Cl)cc1)c1ccc(C(=O)OC)cc1 (stereo unspecified)	–	3.16 µM (active)
COc1cccc(Cn2c(=O)c(-c3ccc(Cl)cc3)nc3cnc(N4CCN(C)CC4)nc32)c1	–	inactive
O=C(N/N=C/C1C(c2ccccc2)C1(Cl)Cl)c1cccc(Br)c1 (stereo unspecified)	–	2 µM (active)
CN1CCCC2(CCN(C(=O)c3cccn3C)CC2)C1	–	inactive
COc1ccc(CNc2ncncc2-c2ccccc2CN(C)C)c(OC)c1	-5.35% [at 2.29 µM]	–
COc1ccc(CCN(C)CCc2ccc(OC)c(OC)c2)cc1OC	–	inactive
Cc1ccc(C(N)=Nc2ccccc2)cc1	3.59% [at 11.4 µM]	–
CCN(c1nc(N)c(C(=O)N=C(N)N)nc1Cl)C(C)C	–	inactive
CCOC(=O)N1CCN(C(=O)c2cnc3n(c2=O)CCS3)CC1	–	inactive
Cc1cc2nc3c(=O)[nH]c(=O)nc-3n(CC(O)C(O)C(O)CO)c2cc1C (stereo unspecified)	-17.3% [at 25.6 µM]	–
Cc1cc(C)n(C(=O)c2cc3c(s2)CCCC3)n1	–	11.2 µM (active)
CCn1cc(C(=O)O)c(=O)c2cc(F)c(N3CCN[C@@H](C)C3)c(F)c21	–	inactive
CCOC(=O)c1oc2ccccc2c1NC(=O)c1cc(OC)cc(OC)c1	–	14.1 µM (active)
O=C(Cn1cc(C(F)(F)F)ccc1=O)N1CCN(S(=O)(=O)c2ccccc2)CC1	–	inactive
c1ccc(CCSc2nccn2-c2ccccc2)cc1	–	15.8 µM (active)
CN(C)C(=O)c1ccc(-c2nc(Nc3ccccc3)c3ccccc3n2)cc1	-13.3% [at 2.29 µM]	–
Cn1cnc2c(NCc3ccccc3)nc(NCCO)nc21	–	inactive

SMILES	activity, negative = inhibition	AC50
O=C(c1ccncc1)N1CCC2(CC1)CN(C(c1ccccc1)c1ccccc1)C2	–	10 µM (active)
Cc1ccc(-n2ncc3c(=O)n(CC(=O)NCC4CCCO4)cnc32)cc1 (stereo unspecified)	–	inactive
CCCC1c2c(ccc3ccccc23)Oc2ccc3ccccc3c21	-4.51% [at 11.4 µM]	–
Oc1cc(O)c2c(c1)O[C@H](c1ccc(O)c(O)c1)[C@H](O)C2	–	inactive
O=C(Nc1cccc(C(F)(F)F)c1)c1ccc(Cn2cc(Br)cn2)o1	–	8.91 µM (active)
COc1cc(/C=C(\C#N)C(N)=O)cc(CSc2nc3ccccc3s2)c1O	–	inactive
O=Nc1c(O)n(Cc2ccc(Cl)c(Cl)c2)c2ccccc12	–	5.62 µM (active)
O=S(=O)(Nc1nc(-c2sccc2Cl)cs1)c1cc(Cl)ccc1Cl	–	0.631 µM (active)
COc1cccc(Cn2c(=O)c(-c3ccccc3)nc3cnc(N4CCN(C)CC4)nc32)c1	–	inactive
CC(C)CNc1nc(N)[nH]c(=O)c1NC=O	-6.56% [at 11.4 µM]	–
COc1ccccc1C(=O)NCCn1cc(SCC(=O)Nc2nnc(C)s2)c2ccccc21	–	2.24 µM (active)
C/C(=N\NC(=O)c1cccc(Cl)c1)c1cccc(NC(=O)C(C)C)c1	–	inactive
O=S(=O)(C[C@H](O)C(Cl)(Cl)Cl)NNc1ccccc1	-2.23% [at 11.4 µM]	–
O=C(c1ccc(Cl)cc1)N1CCCC(c2ccccc2)=N1	–	10 µM (active)
Cc1cc(/C=N/n2cnnc2)c(C)n1-c1ccc(OCc2ccccc2F)cc1	–	4.47 µM (active)
O=C(CCCCCn1c(=O)[nH]c2ccsc2c1=O)NCc1ccc2c(c1)OCO2	–	4.47 µM (active)
NC(=O)N1c2ccccc2C=Cc2ccccc21	–	inactive
CO[C@H]1COC(=O)C/C=C\[C@H](C)COC(=O)[C@@H](OCc2ccccc2)/C=C\[C@@H]1C	-4.97% [at 11.4 µM]	–
O=C(COc1ccc(Br)cc1)Nc1ccc([N+](=O)[O-])cn1	–	inactive
O=C(c1ccncc1)N1CCC2(CC1)CN(c1ncccn1)C2	–	inactive
COc1ccccc1NC(=O)COC(=O)c1ccc(S(=O)(=O)NCc2ccco2)cc1	–	0.398 µM (active)
CCCc1nnc(SCC(=O)N2CCCCC2)n1CC1CCCO1 (stereo unspecified)	–	inactive
CCN(CCCc1ccccc1)CCCc1ccccc1	–	inactive
COc1cccc(-c2cc(C(=O)N/N=C/c3ccc(OC)c(COC(C)=O)c3)c3ccccc3n2)c1	–	0.398 µM (active)

SMILES	activity, negative = inhibition	AC50
COc1ccc(C(=O)Nc2nc3c(s2)Cc2cc(OC)ccc2-3)cc1	–	5.62 µM (active)
Cc1cc(C2C(C#N)=C(N)OC3=C2C(=O)CC(C)(C)C3)c(C)s1 (stereo unspecified)	–	7.08 µM (active)
O=C(N/N=C\c1ccc(-c2ccccc2[N+](=O)[O-])o1)C1COc2cc3ccccc3cc2O1 (stereo unspecified)	–	1 µM (active)
COc1ccc(CNCCC(c2ccc(OC(C)C)cc2)C(C)C)cc1OC (stereo unspecified)	–	inactive
COc1cc(N=C(N)N=C(N)N)c2ncccc2c1	8.03% [at 11.4 µM]	–
C#CCSc1n[nH]c(-c2ccco2)n1	0.366% [at 11.4 µM]	–
COc1cccc(C(=O)Nc2nc3c(s2)CN(C)CC3)c1	–	inactive
N=C(N)SCCN	–	inactive
Cc1cnc(CNc2ncnc3ccc(-c4ccccc4Cl)cc23)cn1	-25% [at 2.29 µM]	–
COc1ccc2[nH]c(=O)c(CN(CCO)C(=O)c3cccs3)cc2c1	–	inactive
c1nc(NCCN2CCOCC2)c2cc(-c3ccoc3)ccc2n1	-2.85% [at 2.29 µM]	–
COc1ccc(C(=O)C(OC(=O)CNC(=O)c2ccco2)c2ccccc2)cc1 (stereo unspecified)	–	20 µM (active)
O=C1C2=C(Nc3cc([N+](=O)[O-])ccc3N2)O[C@@H]1c1ccc([C@H]2OC3=C(Nc4ccc([N+](=O)[O-])cc4N3)C2=O)cc1	-18.7% [at 11.4 µM]	–
CC(C)(C)NC[C@H](O)c1cc(O)cc(O)c1	-0.81% [at 25.6 µM]	–
O=C1c2ccccc2NC(c2ccc(F)cc2)N1Cc1ccco1 (stereo unspecified)	–	3.16 µM (active)
Cn1c(=O)[nH]c(=O)c2c1nc(CN1CCOCC1)n2Cc1ccccc1	–	inactive
COc1cc(CNCc2cccs2)ccc1OCC(=O)NC(C)(C)C	–	inactive
Cc1ccc(-n2ncc(N(C)C)c(Cl)c2=O)cc1	–	inactive
COc1ccc([C@@H](Nc2ncccn2)c2cc3c(cc2O)OCO3)cc1	–	3.16 µM (active)
COC(=O)[C@@]1(Cc2ccccc2)[C@H]2c3cc(C(=O)N4CCCC4)n(CCN4CNCC4=O)c3C[C@H]2CN1C(=O)c1ccccc1	–	2 µM (active)
O=c1[nH]n(-c2cccc(Cl)c2)c2ncccc12	–	inactive
COc1cc([C@H](O)CO)ccc1O	–	inactive
Cc1ccccc1-c1nccc(NCc2cccnc2)n1	-17.5% [at 2.29 µM]	–
CCS(=O)(=O)N1CCC(C(=O)NCCN2CCN(Cc3ccccc3)CC2)CC1	–	inactive

SMILES	activity, negative = inhibition	AC50
CCOc1cc(/C=N/NC(=O)COc2cccc(C)c2)ccc1OC(=O)c1cccs1	–	3.16 µM (active)
CC(C)CN1CCCC2(CCN(C(=O)c3csnn3)CC2)C1	–	inactive
CN1CCN(c2ccnc(-c3ccc(N(C)C)cc3)n2)CC1	4.88% [at 2.29 µM]	–
Cc1nn(Cc2ccc([N+](=O)[O-])cc2)c(=O)n1-c1cccc(F)c1	–	inactive
COc1cccc(-c2cc(C(F)(F)F)nc(N3CCOCC3)n2)c1	–	15.8 µM (active)
OCC1CCCN(Cc2ccc(-c3ccccc3)cc2)C1 (stereo unspecified)	–	inactive
COc1ccccc1CN1CCC2(CC1)CCN(S(C)(=O)=O)CC2	–	inactive
COc1cccc(-c2nccc(-n3ccnc3)n2)c1	-24.4% [at 2.29 µM]	–
O=C(O)[C@@H](O)c1ccc(F)cc1	-3.58% [at 11.4 µM]	–
Cc1ccc(/C=N/NC(=O)Cn2nccc2C)o1	–	inactive
Clc1ccccc1C(Nc1cnccn1)Nc1cnccn1	1.92% [at 11.4 µM]	–
Cc1ccccc1-c1cc(NCCN2CCOCC2)ncn1	18.6% [at 2.29 µM]	–
O=c1c(-c2cccc(Cl)c2)nc2cncnc2n1C1CC1	–	inactive
O=c1oc2ccccc2cc1-c1csc(NN=C2CCCCC2)n1	–	3.55 µM (active)
N#CC(c1ccc(Cl)cc1)(c1ncc(C(F)(F)F)cc1Cl)N1CCOCC1 (stereo unspecified)	–	10 µM (active)
O=C(NNC(=O)C1CC(c2cccnc2)=NO1)Nc1cccc(F)c1 (stereo unspecified)	–	inactive
COc1cccc(-c2ccc3ncnc(NCc4cnc(C)cn4)c3c2)c1	-22.3% [at 2.29 µM]	–
Cc1nc2ncnn2c(C)c1CCC(=O)NCc1ccccc1	–	inactive
Cc1ccccc1N1CCN(S(=O)(=O)C[C@@]23CC[C@H](C[C@H]2NC(=O)[C@@H](N)CCS(C)(=O)=O)C3(C)C)CC1	–	inactive
C=CCn1c(-c2cccn(Cc3ccccc3)c2=O)n[nH]c1=S	–	inactive
CC(C)C1NC(=S)N(Cc2ccccc2)C1=O (stereo unspecified)	–	8.91 µM (active)
O=C(COc1ccc(Cl)cc1)NCCC1=CCCCC1	–	3.98 µM (active)
Fc1ccc(-c2csc(N3CCC(c4ccccc4)C3)n2)cc1 (stereo unspecified)	–	17.8 µM (active)
O=c1cc(N2CCCCC2)c(-c2ccccc2)nn1Cc1ccccc1Cl	–	20 µM (active)
